# PubChem BioAssay (EPA / NIEHS)
# Inconclusive results are not listed. Active and inactive are the calls of the source. The calls were made as follows: active = hit-call score of the fitted dose curve at least 0.9, where 1 is the maximum; inconclusive = response in the unintended direction; inactive = score below 0.9.
# Biological target: Estrogen receptor (Homo sapiens) (UniProt P03372)
# Assay: CCTE_Deisenroth_AIME_384WELL_LUC_Inactive: CCTE's 384-well Estrogen Receptor Transactivation Assay without AIME metabolic competence (ERTA luciferase; metabolism negative), Deisenroth Lab (AID 2284038);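 also: VM7Luc4E2 breast cells given medium preincubated 2 h with S9-free microspheres; hits raise estrogen receptor luciferase signal so potencies reflect agonists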
# Description: CCTE_Deisenroth_AIME_384WELL (AIME metabolism assay) is a cell-based, single-readout assay that uses VM7Luc4E2, a human mammary gland/breast cell line, with measurements taken at 24 hour after chemical dosing in a 384-well plate.CCTE_Deisenroth_AIME_384WELL_LUC_Inactive is one of four assay components measured or calculated from the CCTE_Deisenroth_AIME_384WELL assay. It is designed to make measurements of luciferase induction, a form of inducible reporter, as detected with bioluminescence signals by luciferase-coupled ATP quantitation technology.CCTE_Deisenroth_AIME_384WELL_LUC_Inactive is a component of the CCTE_Deisenroth_AIME_384WELL assay that measures the effect of retroftting the VM7Luc ERTA assay with the Alginate Immobolization of Metabolic Enzymes (AIME) metabolism method. AIME is optimized to impart phase I hepatic metabolism using phenobarbital/beta-naphthoflavone induced hepatic S9 from male Sprague Dawley rats. Parent chemicals are incubated for 2 hours in the AIME assay prior to transfer to the VM7Luc ERTA assay plate. […] This endpoint evaluates reporter induction in metabolism negative mode. Using a type of inducible reporter in VM7Luc cells, gain-of-signal activity can be used to understand changes in the reporter gene as they relate to xenobiotic metabolism and the gene ESR1. This assay endpoint, CCTE_Deisenroth_AIME_384WELL_LUC_Inactive, was analyzed in the positive analysis fitting direction relative to 17beta-estradiol as the positive control in the ERTA assay. To generalize the intended target to other relatable targets, this assay endpoint is annotated to the nuclear receptor intended target family, where the subfamily is steroidal.
# The AIME procedure consists of a preparative "pre-stamping" step using a barium chloride/poly-L-lysine (PLL) solution followed by "stamping" the lid in alginate-hepatic S9 (metabolism positive) or alginate-water (metabolism negative) to form microspheres. Once stamping is completed, the AIME lids are placed in duplicate microplates (metabolism positive or negative) containing chemical solutions and incubated for two hours to facilitate metabolic reactions. The conditioned medium, containing parent chemical or metabolites, is then transferred to the cell-based VM7Luc Estrogen Receptor Transactivation Assay (ERTA) for 24 hours. A typical experimental design tests a 10-point concentration series (0.002 - 200 uM) for 8 compounds (96-well format)1 or 32 compounds (384-well format)2 in single technical replicate. AIME assay controls include trans-stilbene (bioactivated control) and ethylparaben (bioinactivated control). ERTA assay plate controls include 17-beta estradiol (positive control) and DMSO (solvent control). Experiments typically comprise a minimum of four experimental replicates (n=4).
# Sequence of Estrogen receptor (Homo sapiens) (P03372 whole entry, looked up): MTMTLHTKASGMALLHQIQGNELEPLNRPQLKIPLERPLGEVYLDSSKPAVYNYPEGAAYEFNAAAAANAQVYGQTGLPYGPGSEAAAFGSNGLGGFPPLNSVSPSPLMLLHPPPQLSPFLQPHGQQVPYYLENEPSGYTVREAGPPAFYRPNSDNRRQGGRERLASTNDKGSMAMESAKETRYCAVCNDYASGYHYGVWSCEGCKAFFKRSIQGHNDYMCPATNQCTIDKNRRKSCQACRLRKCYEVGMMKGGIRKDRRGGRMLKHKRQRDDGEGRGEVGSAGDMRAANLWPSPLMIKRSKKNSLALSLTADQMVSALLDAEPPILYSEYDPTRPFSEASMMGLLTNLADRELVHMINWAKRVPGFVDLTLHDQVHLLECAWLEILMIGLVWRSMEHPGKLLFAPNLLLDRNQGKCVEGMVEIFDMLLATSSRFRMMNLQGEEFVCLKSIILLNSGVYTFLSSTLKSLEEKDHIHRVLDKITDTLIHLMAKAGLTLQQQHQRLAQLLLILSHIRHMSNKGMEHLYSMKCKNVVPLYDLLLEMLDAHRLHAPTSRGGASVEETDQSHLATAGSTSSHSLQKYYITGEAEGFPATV
Compound,outcome,AC50
ClC(Cl)=C(Cl)C(Cl)=C(Cl)Cl,inactive,
CNC(=O)O/N=C/C(C)(C)S(C)=O (centres undefined),inactive,
NNC(=S)NN,inactive,
CCCCCCCCSC(=O)Oc1cc(Cl)nnc1-c1ccccc1,inactive,
CC(=O)c1cc(C(C)(C)C)cc2c1CCC2(C)C,inactive,
CCOP(=S)(OCC)SCSP(=S)(OCC)OCC,,10.3 µM (active)
COP(=O)(OC)OC,inactive,
O=S(=O)(c1ccc(Cl)cc1)c1ccc(Cl)cc1,inactive,
COP(=O)(OC)O/C(=C\Cl)c1cc(Cl)c(Cl)cc1Cl,inactive,
CNC,inactive,
c1cc[c]([Hg][c]2ccccc2)cc1,inactive,
CCOC(=O)Nc1cccc(OC(=O)Nc2ccccc2)c1,inactive,
O=C(NCO)NCO,inactive,
OCC(O)CCl (centres undefined),,0.124 µM (active)
Cc1ccc(N)cc1Cl,inactive,
O=C1CCCN1,inactive,
CC(C)(C)c1cc(O)ccc1O,,0.000233 µM (active)
[O-][Cl+2]([O-])O,inactive,
CC(=O)C=C(C)C,inactive,
CC(C)OC(=O)Nc1ccccc1,,17.4 µM (active)
O=C(Cc1ccccc1)c1ccccc1,,72 µM (active)
COc1ccc(C=O)cc1,inactive,
NC(=O)O,inactive,
C=C(C)C#N,inactive,
